Screens as filed in PubChem BioAssay.
Shown are actives, neighbours in structure and some others; about 3.4% of the full set was active somewhere.
FLuc inh: firefly luciferase inhibition | P08659 | purified firefly luciferase, luminescence, 8 min | Potency, µM (doses to about 57.1 µM), for the others: top-dose activity change, negative = inhibition, actives largely listed as inhibitors | 2.2% of 72,000 active | AID 411; active means well fitted inhibition curve with a large enough effect; inconclusive means small, poorly fitted or top-dose-only effect; further: on the % scale 0 is the no-effect control and ±100 the full control effect; nearly all actives have a fitted effect of over 40% in size
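Luminescence read-out after 8 min at room temperature; enzyme reaction used luciferin plus 10 uM ATP (linear range) in imidazole buffer pH 7.2 with KCl, MgCl2, Tween 20 and BSA. Each sample was run as a titration.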
PK Bst: modulators of Bacillus stearothermophilus pyruvate kinase; purified pyruvate kinase, luminescence ATP production; ribose 5-phosphate activator present at AC10; Potency, µM; 1.2% of 51,000 active; AID 361; in the data active means potency below about 11 µM; inconclusive means mostly about 12 µM to 25 µM;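 the screen sought inhibitors and activators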;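 further: scaled between full activation by ribose 5 phosphate and full inhibition by luteolin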
GBA mod: human lysosomal glucosylceramidase modulation; purified enzyme, resorufin glucoside fluorescence (screen aimed at inhibitors), 20 min; 1.1% of 48,000 active; Potency, µM; AID 360; in the data active means potency below about 15 µM; inconclusive means mostly about 16 µM to 33 µM;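 further: the screen sought inhibitors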
Target sequence (P04062 whole entry, looked up): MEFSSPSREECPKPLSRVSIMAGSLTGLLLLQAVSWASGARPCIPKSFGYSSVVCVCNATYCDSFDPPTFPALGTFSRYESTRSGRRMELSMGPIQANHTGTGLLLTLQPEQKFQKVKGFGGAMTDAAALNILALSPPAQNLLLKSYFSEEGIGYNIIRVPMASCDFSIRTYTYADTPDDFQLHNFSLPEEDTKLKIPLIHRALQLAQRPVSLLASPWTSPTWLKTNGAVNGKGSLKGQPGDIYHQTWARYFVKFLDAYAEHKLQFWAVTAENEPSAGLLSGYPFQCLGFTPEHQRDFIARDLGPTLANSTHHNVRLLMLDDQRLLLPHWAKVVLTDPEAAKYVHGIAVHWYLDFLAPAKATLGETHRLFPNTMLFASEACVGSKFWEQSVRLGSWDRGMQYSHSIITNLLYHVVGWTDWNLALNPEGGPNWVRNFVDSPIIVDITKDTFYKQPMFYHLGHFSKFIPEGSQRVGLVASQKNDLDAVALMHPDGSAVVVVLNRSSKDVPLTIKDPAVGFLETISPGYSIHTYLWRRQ
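Wild-type enzyme at 0.2 nM final in 50mM citric acid/KH2PO4, 10mM sodium taurocholate, 0.01% tween-20, pH 5.9, with resorufin beta-D-glucopyranoside at 30 uM final. Compounds titrated, 20 min at RT, red fluorescence read; AC50 from titration.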
Starred values were filed as active, the others as inactive; i = inactive; ? = inconclusive; · = no result given; [ ] = another dose, or the depositor's remark. Potency means the concentration at half of the fitted maximal effect.

SMILES	FLuc inh	PK Bst	GBA mod
Cc1ccc(C)c(N(C(=O)Cn2nnc(-c3cccs3)n2)C(C(=O)NC2CC2)c2ccc(C)o2)c1 (configuration not stated)	5%	>57	12*
C[C@@]12C(=O)OC(=O)[C@@]1(C)[C@H]1CC[C@@H]2O1	-2%[11.4 µM]	·	·
CN(C)C(=O)c1ccc(-c2nc(NC3CCNCC3)c3ccccc3n2)cc1	2%[2.29 µM]	·	·
CO/N=C\[C@@H](NS(=O)(=O)c1ccc(C)cc1)[C@H](C)/C=C\CC(=O)OC	0%[11.4 µM]	·	·
Cc1ccc(C)n1-c1ccc(-c2nnco2)cc1	0%	>57	>77
CC(C)Cn1c(=O)c2c(nc3n2CCCN3CCc2ccccc2)n(C)c1=O	2%	>57	>15
CCc1ccccc1N1CCN(S(=O)(=O)c2ccc(F)c(C)c2)CC1	0%	·	>77
Cc1ccnc(Nc2nc3ccccc3o2)n1	6.3µM*	·	·
NCC[C@H](O)C(=O)N[C@H]1C[C@@H](N)[C@@H](O[C@H]2O[C@@H](CN)[C@@H](O)[C@@H](O)[C@@H]2O)[C@@H](O)[C@@H]1O[C@H]1O[C@@H](CO)[C@@H](O)[C@@H](N)[C@@H]1O	4%[25.5 µM]	·	·
NC(=O)c1ccsc1NC(=O)C1CCCN1S(=O)(=O)c1ccc(Cl)cc1 (configuration not stated)	-2%	i	>77
CC(=O)OC[C@@H]1O[C@H](CCON=C(C)C)C=C[C@@H]1OC(C)=O	0%[11.4 µM]	·	·
Cc1nc(NC(=O)c2ccccc2)sc1-c1csc(N)n1	16µM*	i	>77
COc1ccccc1CN1CCC2(CC1)CCN(S(=O)(=O)c1ccccc1)CC2	2%[11.4 µM]	·	·
CC(C)(C)C(=O)c1sc(Nc2ccccc2)nc1N	13µM*	?	>77
CCCCCCCCCC(=O)N[C@@H](CN1CCOCC1)[C@@H](O)c1ccccc1	1%	·	·
Cn1cc(-c2nc3ccccc3[nH]2)c2ccccc21	13µM*	?	·
Cc1cc(C(=O)OCC(=O)Nc2cc(C)on2)c2ccccc2n1	-1%	>57	>77
Cc1cc2c(nc1C)CCCN2CC(O)CN1CCCc2nc(C)c(C)cc21	0%[11.4 µM]	·	·
CNc1oc(Cc2cccc3ccccc23)nc1C#N	2%	?	>77
C=C(CO)[C@H]1Cc2c(ccc3c2O[C@H]2COc4cc(OC)c(OC)cc4[C@@H]2C3=O)O1	1%[11.4 µM]	·	·
COc1ccc(Oc2ncc3nc(-c4cc(F)cc(F)c4)c(=O)n(C[C@H]4CCCO4)c3n2)cc1	-2%[11.4 µM]	·	·
CCCC[S@@](=N)(=O)CC[C@@H](N)C(=O)O	3%	·	·
CCCc1ccc(OCC(=O)O)cc1	-5%	·	·
CCCCC(=O)Nc1ccc(NC(=O)c2ccc3c(c2)OCO3)cc1OC	?	·	>77
CC/C=C\CC[C@H](OC(=O)c1ccc(Br)cc1)C1=CCCCC1=O	0%[11.4 µM]	·	·
SMILES	FLuc inh	PK Bst	GBA mod
Cc1ccc(-c2nnc3n2N=C(c2ccccc2)CS3)cc1	-1%	·	·
O=C(/C=C\Nc1ccccn1)c1ccccc1	3.2µM*	·	·
NCCSS(=O)(=O)CCN	2%[11.4 µM]	·	·
O=S(=O)(c1ccccc1)N1CCC2(CCCN(Cc3cc(C(F)(F)F)cc(C(F)(F)F)c3)C2)CC1	-1%[11.4 µM]	·	·
O=C(Oc1ccccc1)N1CCC2(CC1)CN(c1ncccn1)C2	-9%[11.4 µM]	·	·
Cc1nc2cc3nc(C)sc3cc2s1	16µM*	i	>77
CCOC(=O)c1csc(Nc2nc3ccc(F)cc3s2)n1	1%	1.2*	>77
COc1ccc(C(=O)COC(=O)c2ccco2)cc1	6.3µM*	3.1*	>77
c1ccc(CNc2nc3ccccc3[nH]2)cc1	13µM*	?	>15
O=c1oc2c(CN3CCCCC3)c(O)ccc2cc1-c1nc2ccccc2[nH]1	-22%	·	>77
COc1ccc(NC(=O)N2CCCc3ccccc32)cc1	-2%	·	·
COc1ccccc1Cn1c(-c2ccco2)nc2nc3ccccc3nc21	3.2µM*	>57	>77
Brc1ccc(-c2cn3cccnc3n2)cc1	?	5.9*	>77
COCCNC(=O)COc1ccc(OCCNC[C@@H](O)COc2ccccc2)cc1	0%	·	·
CCN(CC)S(=O)(=O)c1cc(C(=O)NC2CCCCC2)ccc1C	13µM*	·	·
Cc1ccc(C(=O)O)c(C(=O)Nc2nc(C)cs2)c1	5%	>57	>77
Cn1c(=O)[nH]c(=O)c2c1nc(N1CCCCCC1)n2CCN1CCCCCC1	0%	>57	11*
O=C(CCCc1nc(-c2ccc(Cl)cc2)no1)Nc1cccnc1	-2%	>57	·
Cc1nc2cnc(N3CCOCC3)nc2n(CCC#N)c1=O	0%[11.4 µM]	·	·
O=C(Nc1cccc(-c2nc3ccccc3[nH]2)c1)c1ccco1	25µM*	i	?
c1ccc(C2=Nn3c(nnc3-c3cc(-c4ccccc4)n[nH]3)SC2)cc1	?	>11	8.5*
CO[C@@H]1COC(=O)[C@H]2CCCN2C(=O)C/C=C\[C@@H](C)[C@H](OC)COC(=O)[C@H]2CCCN2C(=O)C/C=C\[C@H]1C	1%[11.4 µM]	·	·
Cc1cc(C(=O)CN2C(=O)c3ccccc3S2(=O)=O)c(C)n1-c1ccccc1	7.9µM*	?	>77
CCn1c2ccccc2c2cc(NC(=O)N3CCOCC3)ccc21	-3%	·	>77
